Source: PubChem
The entries come from a sample that favours hits as a whole.
Dicer inh: human Dicer pre-microRNA cleavage inhibition | Q9UPY3 | hit rate 6% among 47,000 | AID 1347074 | z-score at 25 µM | cat-ELCCA pre-miR-21 Dicer processing, chemiluminescence; hits give high values; in the data active means z-score above about 3, passing the limit was not always enough;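 further: plate controls were vehicle for no effect and no enzyme for full effect; higher signal means more uncleaved substrate so more Dicer inhibition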
* hit, by the source's call.

SMILES	Dicer inh
CC1=C(C#N)C(c2ccccc2F)C2=C(CCCC2=O)N1 (centres undefined)	6.56
CC(C)(CCOC(=O)c1cc2ccccc2oc1=O)Nc1ccc(C(F)(F)F)cc1[N+](=O)[O-]	0
COC(=O)c1ccc(C(=O)OC)c(NC(=O)C2CC3CCC2C3)c1 (centres undefined)	4.31*
COc1ccc2c(c1)c(=O)oc1cc3occ(-c4ccc(F)cc4)c3cc12	1.49
COc1ccccc1N1CCN(Cc2ccc3ccccc3c2)CC1	1.93
CCCC(C(=O)O)N1C(=O)NC2NC(=O)NC21 (centres undefined)	3.41*
CC(C)C(=O)N(c1ccc2oc(=O)sc2c1)S(=O)(=O)c1ccccc1	2.56
Cc1c(C(=O)O)nnn1-c1ccccc1Oc1ccc(Cl)cc1Cl	0.39
COc1cc2c(cc1OC)C(=O)NCC2	0.66
COCCCN=C1NC(=O)C(CC(=O)Nc2cc(Cl)ccc2Cl)S1 (centres undefined)	2.02
COc1ccc(C2CC(c3cc(Cl)ccc3O)=NN2)cc1 (centres undefined)	5.77*
Cc1cc(C)c2c(n1)sc1c(=O)n(-c3cccc(Cl)c3)c(=O)[nH]c12	-0.04
CCOC(=O)c1c([N+](=O)[O-])c(C(C)(C)C)[nH]c(=O)c1C#N	-0.56
O=C(O)CC1(CC(=O)O)CCCC1	-0.03
CCOCCOC(=O)C1=C(C)NC2=C(C(=O)CC(c3ccccc3)C2)C1c1cccc2ccccc12 (centres undefined)	5.19*
COC(=O)c1sccc1OS(=O)(=O)c1cc([N+](=O)[O-])ccc1C	-5.45
COc1ccc(C2=Nc3ccccc3SC(c3ccccc3)C2)c(O)c1 (centres undefined)	-3.22
CC(C)(CC(=O)O)CC(=O)Nc1ccccc1N1CCCCC1	0.66
CCCN1C(=O)C2(/C(=C(/O)c3ccc(F)cc3)C(=O)C(=O)N2CCCOC)c2ccccc21 (centres undefined)	3.62*
COc1ccc(CS/C(N)=N/N)cc1	0.87
FC(F)(F)c1cnc(NCc2cccnc2)c(Cl)c1	0.67
Cc1ccc(N=Cc2c(C)[nH]n(-c3ccccc3)c2=S)c(C)c1	-3.91
CC1(C)CC(=O)C2=C(C1)c1c(ccc3ccccc13)NC2c1ccccc1 (centres undefined)	2.97
CCN(CC)c1nc2ccccc2c(=O)s1	3.74*
Cc1cccc(C2CC(=O)Nc3nc(N)[nH]c(=O)c32)c1 (centres undefined)	0.75
SMILES	Dicer inh
N=C(N)c1cc(Cl)cc(Cl)c1	-0.57
CN(C)CCCNc1sc(-c2ccccn2)c([N+](=O)[O-])c1[N+](=O)[O-]	0.03
CCCCOC(=O)C1=C(C)NC2=C(C(=O)CC(C)(C)C2)C1c1ccc(O)c(OCC)c1 (centres undefined)	-1.11
COC(=O)C1=C(C)Nc2nnnn2C1c1cc(Br)ccc1OC (centres undefined)	-0.18
Cc1ccc2c(C)nc(Nc3nc(C)c(CCC(C)C)c(=O)[nH]3)nc2c1	0.48
CCOc1cc(C2C(C(=O)OC)=C(C)Nc3nc4ccccc4n32)ccc1O (centres undefined)	-1.01
COCCOC(=O)C1=C(C)NC2=C(C(=O)CC(c3cccs3)C2)C1c1ccsc1 (centres undefined)	1.43
CCOC(=O)c1c(NS(=O)(=O)c2ccc(C)cc2)sc(C)c1-c1ccccc1	-0.68
O=C(COc1ccc(Cl)cc1)Nc1c[nH]c(=O)[nH]c1=O	4.13*
O=C1OC(c2ccccc2)=N/C1=C\c1cccc([N+](=O)[O-])c1	1.74
CCOC(=O)c1cc(CC)sc1NC(=S)Nc1ccccc1C(F)(F)F	-0.97
COc1cccc(C2Nc3ccccc3NC3=C2C(=O)CC(c2ccc(OC)c(OC)c2)C3)c1 (centres undefined)	-0.54
Cc1ccc(-c2cc(-c3ccccc3)c(C#N)c(N)n2)cc1	-0.15
Cc1ccc(CN2C(=O)C(O)(c3c[nH]c4ccccc34)c3ccccc32)cc1 (centres undefined)	1.82
OC1(c2ccc(Cl)cc2)CCN(Cc2cn[nH]c2-c2ccccc2)CC1	-1.39
CCSc1ncc(-c2nnnn2-c2ccccc2)c(-c2ccccc2)n1	-0.02
COc1ccc(S(=O)(=O)Nc2ccc(N3CCOCC3)cc2)cc1	-0.27
Cc1ccc(SCc2ccccc2-c2nc3ccccc3[nH]2)cc1	-1.35
CC(=O)ON1C(=O)c2cccc3cccc(c23)C1=O	1.23
CCCCn1c2ccccc2c2nc3cc(OC)c(OC)cc3nc21	1.03
CCOc1ccc(/C(O)=C2\C(=O)C(=O)N(Cc3cccnc3)C2c2ccc(O)c(OC)c2)cc1 (centres undefined)	1
CC1CCc2c(sc3nc(-c4ccccc4)[nH]c(=O)c23)C1 (centres undefined)	0.19
Cc1ccc2cc(NC(=O)c3nccnc3C(=O)O)ccc2n1	-0.64
CC(=O)Nc1cc(C2CC2)nn1-c1ccccc1	-0.25
N#CC(C(=O)c1ccccc1)=C1SCCCS1	1.68
SMILES	Dicer inh
Clc1ccc(Cc2nn3c(-c4ccccc4)nnc3s2)cc1	1.5
O=C(c1ccc(Cl)cc1)N(c1ccccc1)n1c(-c2cccc([N+](=O)[O-])c2)csc1=S	-1.13
Cn1c(=O)[nH]c(=O)c2c1nc(N)n2CC(O)COc1ccc(Cl)cc1 (centres undefined)	-0.35
CC1=C(C(=O)OC2CCCC2)C(c2ccc(F)c(F)c2)C2=C(CCCC2=O)N1 (centres undefined)	0.54
CCCNC(=O)CN1C(=O)NC2NC(=O)NC21 (centres undefined)	3.98*
CSc1ccc(CN2CCN(S(C)(=O)=O)CC2)cc1	3.11*
O=C(O)c1ccc(S(=O)(=O)Nc2ccc3oc4c(c3c2)C(=O)CCC4)cc1	0.94
Nc1ccc2nc(-c3ccc(-c4nc5ccc(N)cc5[nH]4)cc3)[nH]c2c1	0.33
CC1(C)Cc2nc(N3CCCC3)c(C#N)cc2CO1	-1.78
Cc1cc(S(=O)(=O)c2ccc([N+](=O)[O-])cn2)c(Cl)cc1Cl	-0.85
Cc1cc(=O)[nH]c(N/N=C/c2ccccc2O)n1	0.27
COc1cc(/C=C2\N=C(C)OC2=O)cc(OC)c1	1.12
O=C(OCc1ccccc1)c1sc2ccccc2c1Cl	-0.41
CC1=C(C(=O)OCCc2ccccc2)C(c2ccsc2)C2=C(CCCC2=O)N1 (centres undefined)	3.75*
COc1ccc(O)c(C2=Nc3ccccc3N=C(C(F)(F)F)C2)c1	3.16*
Cn1c(=O)c2c(ncn2CC(=O)NCc2ccc3c(c2)OCO3)n(C)c1=O	6.56*
CSC1=N/C(=C\c2ccc(Cl)cc2)C(=O)N1Cc1ccc(Cl)cc1	0.77
CSc1ccc(C2CC(=O)Nc3nc(N)[nH]c(=O)c32)cc1 (centres undefined)	-0.23
COc1ccc(C2CC(=O)C3=C(C2)NC(C)=C(C#N)C3c2ccc(F)cc2)cc1 (centres undefined)	4.52*
COc1cccc(-n2c(N)c(C#N)c3ccc([N+](=O)[O-])cc3c2=O)c1	-0.03
CC(NCC(O)Cn1c2ccccc2c2ccccc21)C(=O)O (centres undefined)	-4.74
CCCN1C(=O)C(O)(CC(=O)c2c(C)n[nH]c2C)c2cc(Br)ccc21 (centres undefined)	3.23*
O=C(Cc1ccccc1)c1ccc(Cl)cc1	-0.54
CCCNC(=O)Cn1cnc2c1c(=O)n(C)c(=O)n2C	-0.92
COc1ccc(C2CC(=O)C3=C(C2)Nc2ccccc2NC3c2cccc(O)c2)cc1OC (centres undefined)	3.52*
CCCC1=C(C(=O)OCC)C(c2ccc(O)cc2)n2c(nc3ccccc32)N1 (centres undefined)	3.62*
